target: T1, Protein kinase C zeta type (Homo sapiens) (UniProt Q05513); details: at 1 µM
T1 sequence (whole entry): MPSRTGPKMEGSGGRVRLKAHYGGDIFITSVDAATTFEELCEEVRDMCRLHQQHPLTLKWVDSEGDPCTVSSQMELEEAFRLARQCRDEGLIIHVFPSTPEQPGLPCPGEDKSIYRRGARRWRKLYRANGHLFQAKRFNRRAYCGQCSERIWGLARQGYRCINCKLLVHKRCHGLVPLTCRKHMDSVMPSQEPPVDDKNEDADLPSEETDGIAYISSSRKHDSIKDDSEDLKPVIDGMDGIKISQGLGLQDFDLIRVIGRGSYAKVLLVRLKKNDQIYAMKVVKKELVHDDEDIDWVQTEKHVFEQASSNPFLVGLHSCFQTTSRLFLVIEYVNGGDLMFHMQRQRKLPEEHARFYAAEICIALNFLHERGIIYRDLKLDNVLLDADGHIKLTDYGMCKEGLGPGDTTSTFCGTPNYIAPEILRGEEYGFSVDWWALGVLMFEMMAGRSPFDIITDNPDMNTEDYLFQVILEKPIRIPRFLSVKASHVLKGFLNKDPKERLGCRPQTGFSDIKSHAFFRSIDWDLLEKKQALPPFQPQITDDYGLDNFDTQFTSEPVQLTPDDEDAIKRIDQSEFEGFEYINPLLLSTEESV

Question: With CCc1nc(-c2ccc(OC)cc2)[nH]c1-c1ccncc1 as the compound, how does the residual activity read?
Answer: 105% (inactive)

Question: With COC(=O)[C@@]1(O)C[C@H]2O[C@]1(C)n1c3ccccc3c3c4c(c5c6ccccc6n2c5c31)C(=O)NC4 as the compound, how does the residual activity read?
Answer: 52% (inactive)

Question: With O=C1c2ccccc2-c2nc3nnnn3nc21 as the compound, how does the residual activity read?
Answer: 113% (inactive)

Question: For O=[N+]([O-])/C=C/c1ccc2c(c1)OCO2, which residual activity is on record?
Answer: 93% (inactive)

Question: C[S+]([O-])c1ccc(-c2nc(-c3ccc(F)cc3)c(-c3ccncc3)[nH]2)cc1 (stereo not given) was tested. Which residual activity did it give?
Answer: 108% (inactive)

Question: With CC(C)[C@H](CO)Nc1nc(Nc2cccc(Cl)c2)c2ncn(C(C)C)c2n1 as the compound, how does the residual activity read?
Answer: 101% (inactive)

Question: For O=c1[nH]c2ccccc2n1C1CCN(Cc2ccc(-c3nc4cc5[nH]cnc5cc4nc3-c3ccccc3)cc2)CC1, which residual activity is on record?
Answer: 109% (inactive)

Question: With CC(C)(C)c1cc(C=C(C#N)C#N)cc(Br)c1O as the compound, how does the residual activity read?
Answer: 99% (inactive)

Question: Which residual activity does the source give for O=C1Nc2ccc3ncsc3c2/C1=C/c1c[nH]cn1 here?
Answer: 86% (inactive)

Question: Which residual activity does the source give for COc1cc2ncnc(Nc3ccc(OCc4ccccc4)cc3)c2cc1OC here?
Answer: 101% (inactive)

From ChEMBL document CHEMBL2218924, “A broad activity screen in support of a chemogenomic map for kinase signalling research and drug discovery” (Biochem J, 2013)
